In the library only some 6.9% were active in any assay of this set; here they are far more common.
FXIIa mix inh: blocks human factor XIIa in pooled compound mixtures. purified FXIIa, fluorogenic substrate. 62,000 compounds, 0.2% hits. inhibition, % at 5 µM. P00748. AID 684;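 note: 0% = enzyme without compound and 100% = no enzyme blank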
JNK3 blocker: JNK3 (human) kinase inhibition; 60,000 compounds, 0.61% hits; purified JNK3 kinase activity, HTS; inhibition, % at 8 µM; AID 746; in the data active = inhibition above about 17%;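 note: 0% = DMSO and 100% = reference inhibitor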
Her2 expr inh: Her2 kinase expression inhibition | SKBR-3 HER2 protein level, AlphaScreen, 18-24 h; hits give low values | HER2 level % of control, % at 10 µM | 65,000 compounds, 0.69% hits;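 active = HER2 level under 5% of the carrier-only control; inconclusive = no clear call, values can overlap the other calls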;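 note: 100% = DMSO carrier and 0% = 500 nM PU-H71 HSP90 inhibitor; lower value means stronger loss of Her2 protein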
M1 ag: agonists of M1 muscarinic receptor. CHO-M1 cells, Fluo-4 calcium fluorescence, agonist mode; hits give high values. AID 626. 64,000 compounds, 3% hits. B-score at 10 µM;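 active = fluorescence rise, raw or as B-score row- and column-corrected plate score, outside the 99.7% band of its plate's samples, either direction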
M1 antag: M1 muscarinic receptor (rat) antagonism. P08482. CHO-M1 cells, Fluo-4 calcium, ACh EC80 antagonist mode; hits give low values. B-score at 10 µM. 64,000 compounds, 3.4% hits. AID 628;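 active = calcium fluorescence response, raw or row-and-column corrected B-score, differing from the plate sample mean either way at a set confidence level, mostly lower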
FXIa mix inh: blocks human factor XIa in pooled compound mixtures; purified FXIa, fluorogenic substrate; inhibition, % at 5 µM; 62,000 compounds, 0.19% hits;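 note: each value is inhibition by a whole ten-compound pool holding the compound; 0% = enzyme with no mixture and 100% = wells lacking enzyme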
M1 agonist conf: confirmation of rat M1 muscarinic receptor agonists; shares compounds with M1 ag; CHO-M1 cells, Fluo-4 calcium fluorescence, agonist mode; actives lie on both sides; fluorescence change (max-min) at 10 µM; 1,700 compounds, 19% hits;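 active = fluorescence change differs from the solvent-only DMSO control mean at a set confidence level in both duplicate runs; inconclusive = differs from solvent-only control mean in just one of two runs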;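 note: an EC20 dose of acetylcholine follows compound addition during the same imaging run; raw fluorescence intensity difference in instrument units with no normalization to controls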
M4 ag counter: activates rat M4 receptor in counter-screen for M1 agonists. shares compounds with M1 ag. CHO M4/Gqi5 cells, Fluo-4 calcium fluorescence, agonist mode; actives lie on both sides. fluorescence change (max-min) at 10 µM. 1,700 compounds, 9% hits. AID 1741;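 active = fluorescence change differing from the plate's solvent-only control wells at 99.7% confidence in both duplicates, whether higher or lower; inconclusive = differs from solvent controls in only one of two duplicates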
* marks the source's active call; other numbers are inactive results; ? = inconclusive; . = not tested or not shown. Cut-off read from the data, not from the text of the source, unless noted: active = inhibition above about 20% (passing the limit was not always enough); inactive = the rest.

SMILES	FXIIa mix inh	JNK3 blocker	Her2 expr inh	M1 ag	M1 antag	FXIa mix inh	M1 agonist conf	M4 ag counter
CCN(Cc1cc2ccccc2[nH]c1=O)C(=O)C(C)C	8	-6	85	0.67	1.2	7	.	.
COc1ccc(C)cc1NC(=O)C1CCN(S(=O)(=O)c2cccc3cccnc23)CC1	8	-12	74	-0.011	-0.21	0	.	.
CCOC(=O)N1CCN(C(=O)CSc2nnc(-c3ccc(C(C)(C)C)cc3)o2)CC1	-17	-3	73	6.9*	-0.85	9	-15	-29
CCCS(=O)(=O)c1nc(S(=O)(=O)c2ccc(C)cc2)c(NCCCN2CCOCC2)s1	6	1	97	2.5*	0.017	8	-14	?
CC(=O)c1cccc(-n2nnnc2SCC(=O)Nc2cccc(NC(=O)c3ccco3)c2)c1	5	12	73	3.6*	-0.13	3	-28	?
COc1ccc2nc(N3CCCC3)c(C#N)cc2c1	-3	-2	96	92*	-1.2	7	1016*	1175*
CCN=C1SC(CC(=O)Nc2ccccc2)C(=O)N1CC (stereo not given)	-16	-11	92	11*	-3.8*	-17	?	-56
COc1cc(NC(=O)c2cc3c(C)nc4ccccc4c3o2)cc(OC)c1OC	-11	4	110	3.5*	-0.94	6	-14	-11
COc1ccc(CNC(=O)C2CC(=O)N(c3ccc(OCC(=O)N4C(C)CCCC4C)cc3)C2)cc1 (stereo not given)	16	-2	121	1.1	-0.6	12	.	.
COCCn1c(-c2ccccc2F)n[nH]c1=S	-14	8	93	0.98	-0.33	-32	.	.
CNC(=O)c1ccc(-c2sc3nc(N4CCOCC4)c4c(c3c2N)CCCC4)o1	-8	-17	89	5.8*	-1.1	-7	-3.7	-69*
C=CCn1c(NCCc2ccccc2)nc2c1c(=O)n(C)c(=O)n2C	.	0	91	6.5*	-0.93	.	25	-29
c1ccc2c(CCNc3ncnc4nc[nH]c34)c[nH]c2c1	1	11	73	3.9*	-0.17	3	-9.3	-20
CC1CCN(c2nc3c(c(=O)[nH]c(=O)n3C)n2Cc2ccccc2)CC1	12	5	113	0.37	-0.41	4	.	.
Cc1nn(-c2ccc(Cl)cc2)c2sc(C(=O)N3CCN(c4ccccn4)CC3)cc12	-6	-2	95	-0.16	-0.021	-1	.	.
N#CC1=C2SCN(c3ccccc3)CN2C(=O)CC1c1c(Cl)cccc1Cl (stereo not given)	8	-6	68	0.54	-0.073	2	.	.
O=C(c1ccc(NS(=O)(=O)c2ccccc2)cc1)N1CCCC1	4	-7	54	-0.38	0.14	2	.	.
CCOC(=O)c1oc2cccc(O)c2c1CN(Cc1ccccc1)C(C)=O	10	1	118	2.6*	0.73	3	?	-44
Cc1[nH]nc2c1C(CCc1ccccc1)C(C#N)=C(N)O2 (stereo not given)	5	4	80	-0.057	0.25	6	.	.
COc1ccc(S(=O)(=O)n2ccnc2)c2cccnc12	5	-5	74	0.33	0.091	1	.	.
COc1ccc(NC(=O)N(Cc2cc3cc(OC)ccc3[nH]c2=O)CC2CCCO2)cc1 (stereo not given)	0	4	94	4*	-0.44	2	?	-74*
CC1CN(Cc2nc3c(c(=O)n(C)c(=O)n3C)n2Cc2ccccc2)CC(C)O1 (stereo not given)	3	0	102	-0.18	0.78	1	.	.
O=S(=O)(Nc1cnc2ccccc2c1)N1CCCCCC1	3	-6	71	-2.5*	-1.6	4	-13	-17
O=C(CC(NS(=O)(=O)c1ccc(Cl)cc1)c1ccco1)NCc1ccco1 (stereo not given)	70*	-6	89	-2.9*	0.018	4	?	-55
COc1ccc(OC)c(S(=O)(=O)N2CCC(C(=O)Nc3cccc(C)c3C)CC2)c1	3	3	84	-0.52	-0.84	-1	.	.
